Test results published in PubChem BioAssay.
Active and inactive are the calls of the source.

Experiments:
[1] = E. coli DRC41 culture turbidity changes, primary screen, E. coli filamentation inducer project, strain DRC41, OD650, 48 h (AID 1152);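 also: E. coli MC1000 strain DRC41 lacking acrAB efflux pump and sulA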; settings: E. coli DRC41 (acrAB sulA), higher = more signal, called active from +8 up or from −8 down
[2] = small-molecule binders of probe aLefty1, primary screen, biochemical, small-molecule microarray, 635/667 nm fluorescence (AID 1153); settings: higher = more signal;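 also: score merges spot fluorescence with signal-to-noise ratio from the scanned slide images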
[3] = PSAC antagonists in infected red cells, primary screen, cell-based, P. falciparum Indochina, OD700, 1 h (AID 1154); settings: P. falciparum Indochina infected RBC osmotic lysis, higher = more signal, called active from +8 up or from −8 down
[4] = PSAC antagonists in infected red cells, primary screen, cell-based, P. falciparum Indochina, OD700, 2 h (AID 1155);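 also: lysis reports solute entry through the parasite surface anion channel PSAC; channel blockers reduce lysis of infected cells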; settings: P. falciparum Indochina infected erythrocytes, osmotic lysis OD700; higher = more signal, called active from +8 up or from −8 down
[5] = osmotic lysis modulators in infected erythrocytes, primary screen, PSAC antagonist project, cell-based, P. falciparum Indochina, OD700, 3 h (AID 1156); settings: higher = more signal, called active from +8 up or from −8 down
[6] = PSAC antagonists in infected red cells, primary screen, cell-based, P. falciparum Indochina, OD700, 18 h (AID 1157); settings: P. falciparum Indochina infected erythrocytes, osmotic lysis OD700, 18 h; higher = more signal, called active from +8 up or from −8 down
[7] = modulators of S6 phosphorylation in cells, primary screen, cell-based, A549, cytoblot, luminescence, serum-stimulated (AID 1158); settings: A549 phospho-S6 cytoblot, 5 h, higher = more signal;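 also: serum-stimulated A549 lung adenocarcinoma cells; signal is phosphorylated S6 detected by cytoblot immunostaining with HRP secondary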
[8] = molecular target: NADPH oxidase 2 (Homo sapiens) (UniProt P04839); assay: NOX2-dependent H2O2 signal modulators, primary screen, NOX inhibitor project, cell-based, HEK293-NOX2, PMA-stimulated, Amplex Red fluorescence (AID 1159); settings: 45 min, higher = more signal, called active from +8 up or from −8 down; also: test concentration not given here
NADPH oxidase 2 (Homo sapiens), sequence (P04839 whole entry, looked up): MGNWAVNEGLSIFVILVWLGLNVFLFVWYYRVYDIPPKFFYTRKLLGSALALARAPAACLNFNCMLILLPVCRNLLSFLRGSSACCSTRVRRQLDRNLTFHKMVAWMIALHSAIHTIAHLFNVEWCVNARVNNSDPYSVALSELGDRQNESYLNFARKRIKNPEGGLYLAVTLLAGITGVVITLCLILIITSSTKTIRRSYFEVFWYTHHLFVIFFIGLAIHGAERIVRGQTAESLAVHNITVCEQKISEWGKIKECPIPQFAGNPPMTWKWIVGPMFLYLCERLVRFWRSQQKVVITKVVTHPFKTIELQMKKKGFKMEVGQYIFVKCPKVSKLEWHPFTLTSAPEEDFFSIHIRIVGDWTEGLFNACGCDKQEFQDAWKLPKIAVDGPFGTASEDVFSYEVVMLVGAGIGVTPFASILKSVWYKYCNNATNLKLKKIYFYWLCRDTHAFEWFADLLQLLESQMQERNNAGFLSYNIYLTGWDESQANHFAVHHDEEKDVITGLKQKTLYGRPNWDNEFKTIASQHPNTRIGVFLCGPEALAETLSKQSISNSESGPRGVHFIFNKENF

[9] = molecular target: NADPH oxidase 4 (Homo sapiens) (UniProt Q9NPH5); assay: NOX4-dependent H2O2 signal modulators, primary screen, NOX inhibitor project, cell-based, HEK293-NOX4, tetracycline-induced, Amplex Red fluorescence (AID 1160); settings: 45 min, higher = more signal, called active from +8 up or from −8 down
NADPH oxidase 4 (Homo sapiens), sequence (Q9NPH5 whole entry, looked up): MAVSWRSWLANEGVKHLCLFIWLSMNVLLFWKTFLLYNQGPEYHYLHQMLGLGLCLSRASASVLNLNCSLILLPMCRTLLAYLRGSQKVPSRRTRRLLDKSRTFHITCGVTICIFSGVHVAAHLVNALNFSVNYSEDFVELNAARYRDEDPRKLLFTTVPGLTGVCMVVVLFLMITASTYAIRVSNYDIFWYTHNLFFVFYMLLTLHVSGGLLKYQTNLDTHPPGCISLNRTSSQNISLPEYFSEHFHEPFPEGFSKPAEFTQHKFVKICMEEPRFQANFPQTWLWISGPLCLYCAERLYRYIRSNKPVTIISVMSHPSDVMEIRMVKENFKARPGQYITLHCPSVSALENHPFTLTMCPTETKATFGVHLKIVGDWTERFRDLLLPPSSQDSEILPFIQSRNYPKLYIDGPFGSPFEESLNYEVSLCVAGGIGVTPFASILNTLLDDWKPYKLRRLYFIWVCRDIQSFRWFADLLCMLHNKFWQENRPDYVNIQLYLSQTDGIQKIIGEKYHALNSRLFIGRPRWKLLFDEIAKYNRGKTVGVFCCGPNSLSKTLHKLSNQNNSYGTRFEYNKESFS

[10] = molecular target: NADPH oxidase 5 (Homo sapiens) (UniProt Q96PH1); assay: NOX5-dependent H2O2 signal modulators, primary screen, NOX inhibitor project, cell-based, HEK293-NOX5, Amplex Red fluorescence (AID 1161); settings: HEK293-NOX5, ionomycin, 45 min, higher = more signal
NADPH oxidase 5 (Homo sapiens), sequence (Q96PH1 whole entry, looked up): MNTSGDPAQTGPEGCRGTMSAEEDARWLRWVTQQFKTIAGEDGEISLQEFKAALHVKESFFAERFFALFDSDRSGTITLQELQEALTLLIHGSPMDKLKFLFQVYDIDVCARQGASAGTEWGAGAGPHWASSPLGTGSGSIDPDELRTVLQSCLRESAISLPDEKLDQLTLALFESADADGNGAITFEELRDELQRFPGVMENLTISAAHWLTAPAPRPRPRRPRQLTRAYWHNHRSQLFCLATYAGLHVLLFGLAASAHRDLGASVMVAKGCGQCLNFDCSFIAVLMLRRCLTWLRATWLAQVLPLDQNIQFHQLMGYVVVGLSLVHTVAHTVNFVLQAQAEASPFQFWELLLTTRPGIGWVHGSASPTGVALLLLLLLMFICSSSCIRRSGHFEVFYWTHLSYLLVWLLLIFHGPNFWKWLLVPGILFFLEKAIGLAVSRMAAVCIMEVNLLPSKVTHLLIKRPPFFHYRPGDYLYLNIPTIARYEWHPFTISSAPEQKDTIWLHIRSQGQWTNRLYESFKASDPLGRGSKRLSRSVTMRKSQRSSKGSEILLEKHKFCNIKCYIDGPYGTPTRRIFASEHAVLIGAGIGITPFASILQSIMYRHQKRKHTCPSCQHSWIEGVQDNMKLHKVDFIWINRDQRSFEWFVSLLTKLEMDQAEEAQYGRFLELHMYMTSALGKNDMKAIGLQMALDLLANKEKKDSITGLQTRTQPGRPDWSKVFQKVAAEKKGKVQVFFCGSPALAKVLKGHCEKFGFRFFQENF

[11] = A549 cell viability effects, profiling panel, calcein-AM fluorescence, 48 h, basal (AID 1162); settings: higher = more signal; also: test concentration not given here
[12] = adipocyte viability effects, profiling panel, cell-based, 3T3-L1 adipocytes, calcein-AM fluorescence, 48 h, basal (AID 1163); settings: 3T3-L1 adipocytes viability, higher = more signal; also: test concentration not given here
[13] = HepG2 cell viability effects, profiling panel, calcein-AM fluorescence, 48 h, basal (AID 1164); settings: higher = more signal; also: test concentration not given here
[14] = MM1S cell viability effects, profiling panel, calcein-AM fluorescence, 48 h, basal (AID 1165); settings: higher = more signal;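 also: viability of MM1S multiple myeloma cells under basal unstimulated conditions; test concentration not given here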
[15] = basal RPMI8226 viability, no added stimulus, profiling panel, cell-based, calcein-AM fluorescence, 48 h, PK04 Diversity Set (AID 1166); settings: RPMI8226 myeloma viability, higher = more signal;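 also: cells grown under basal conditions without added stimulus; test concentration not given here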
[16] = basal HepG2 mitochondrial membrane potential changes, profiling panel, cell-based, JC-1 fluorescence, 24 h, 100 nL compound (AID 1167); settings: higher = more signal; also: test concentration not given here
[17] = basal 3T3-L1 adipocyte mitochondrial potential changes, profiling panel, cell-based, JC-1 fluorescence, 3T3-L1 adipocytes, 24 h, 100 nL compound (AID 1168); settings: JC-1 mitochondrial fluorescence, higher = more signal, called active from +8 up or from −8 down; also: test concentration not given here
[18] = basal RPMI8226 mitochondrial membrane potential changes, profiling panel, cell-based, JC-1 fluorescence, 24 h, 100 nL compound (AID 1169); settings: RPMI8226 myeloma, JC-1 mitochondrial potential fluorescence, higher = more signal; also: test concentration not given here
[19] = basal MM1S mitochondrial membrane potential changes, profiling panel, cell-based, JC-1 fluorescence, 24 h, 100 nL compound (AID 1170); settings: higher = more signal; also: test concentration not given here
[20] = A549 lung cancer cell viability effects, profiling panel, resazurin fluorescence, 24 h, PK04 Diversity Set (AID 1171); settings: higher = more signal, called active from +8 up or from −8 down; also: test concentration not given here

Structure (SMILES)	z-score [1]	composite z-score [2]	z-score [3]	z-score [4]	z-score [5]	z-score [6]	z-score [7]	z-score [8]	z-score [9]	z-score [10]	z-score [11]	z-score [12]	z-score [13]	z-score [14]	z-score [15]	z-score [16]	z-score [17]	z-score [18]	z-score [19]	z-score [20]
CC(C)(C)OC(=O)CC[C@]1(C(N)=O)N=C(c2ccc(OCCCO)cc2)O[C@H]1c1ccccc1CN=[N+]=[N-]	0.434 (inactive)	0.5	21.6 (active)	5.64 (inactive)	-0.173 (inactive)	0.223 (inactive)	0.0054	0.709 (inactive)	-0.508 (inactive)	1.26	0.249	0.434	0.088	-0.0887	-0.387	-1.01	0.352 (inactive)	0.469	0.0608	0.316 (inactive)
COc1cccc(C[C@H]2C[C@@H](CO[Si](C(C)C)(C(C)C)C(C)C)N3C(=O)[C@@]4(C(C)=O)O[C@@]23[C@@H]2C(=O)N(C)C(=O)[C@@H]24)c1	-0.848 (inactive)	-0.0061	1.31 (inactive)	0.576 (inactive)	-0.176 (inactive)	0.0375 (inactive)	-0.669	-0.175 (inactive)	0.746 (inactive)	0.181	-2.05	0.202	-0.342	-1.9	-1.38	-1.64	1.29 (inactive)	-0.846	-0.661	0.712 (inactive)
C=CCN1C(=O)[C@]2(O[C@H](CCn3cc([C@H](O)c4ccccc4)nn3)[C@@H]([Si](C)(C)c3ccc(OC)cc3)[C@@H]2C)c2cc(N3C(=O)c4cccc5cccc3c45)ccc21	0.443 (inactive)	-0.101	5.26 (inactive)	1.59 (inactive)	1.97 (inactive)	0.889 (inactive)	0.435	1.06 (inactive)	1.11 (inactive)	0.797	-0.133	-0.363	-3.33	-1.4	-4.46	2.24	1.19 (inactive)	-1.02	-1.33	-1.7 (inactive)
COc1ccc(CCNC(=O)[C@@H]2c3ccccc3C(=O)N(CC34CC5CC(CC(C5)C3)C4)[C@H]2c2ccc(CO)cc2)cc1	0.414 (inactive)	-0.0982	5.38 (inactive)	0.345 (inactive)	0.68 (inactive)	-0.484 (inactive)	1.15	-2.37 (inactive)	-1.91 (inactive)	-5.14	0.263	1.63	0.463	-1.39	-0.559	1.47	-0.138 (inactive)	-0.435	-0.0819	0.228 (inactive)
COc1cc2c(cc1O)C(c1ccc(CN3CCCC3)cc1)N(Cc1ccc([N+](=O)[O-])o1)CC2 (stereo not given)	-0.715 (inactive)	-0.257	23.1 (active)	7.28 (inactive)	-0.176 (inactive)	0.818 (inactive)	-0.683	-3.89 (inactive)	-2.56 (inactive)	-3.64	-0.731	0.0389	0.0023	0.279	-0.0679	-2.18	-2.19 (inactive)	0.733	-0.307	-0.679 (inactive)
C[C@]1(C(=O)NCC(F)(F)F)c2ccccc2C(=O)N(Cc2ccc(OC(F)(F)F)cc2)[C@H]1c1ccc(CO)cc1	-0.831 (inactive)	-0.284	2.58 (inactive)	0.295 (inactive)	3.67 (inactive)	0.451 (inactive)	-0.32	1.45 (inactive)	-0.0975 (inactive)	-1.45	0.377	0.194	0.334	0.0863	-1.37	0.756	-0.235 (inactive)	1.04	0.157	0.0382 (inactive)
CC(C)CNC(=O)[C@@]1(C)c2ccccc2C(=O)N(Cc2cc(F)cc(C(F)(F)F)c2)[C@H]1c1ccc(CO)cc1	-0.144 (inactive)	0.163	2.26 (inactive)	0.684 (inactive)	0.33 (inactive)	0.253 (inactive)	0.0857	-0.152 (inactive)	0.261 (inactive)	-0.364	-0.0148	1.32	-0.49	0.545	0.594	0.455	-0.175 (inactive)	-0.638	0.0607	0.906 (inactive)
CCOC(=O)C[C@H]1[C@H](OC(=O)c2cc3ccccc3oc2=O)[C@@H](NC(=O)C2CCCCC2)c2cc(OCCCO)ccc2N1C(=O)Cc1ccc(OC)cc1	-0.926 (inactive)	0.266	2.92 (inactive)	0.275 (inactive)	0.722 (inactive)	0.328 (inactive)	0.0301	1.57 (inactive)	1.01 (inactive)	1.63	-0.266	0.535	0.391	0.254	0.0583	0.38	-0.229 (inactive)	0.0411	0.185	-0.545 (inactive)
CC(C)C[C@@H]1NC(=O)C([C@@H](C)OCc2ccccc2)NC(=O)[C@@]23C(=O)N[C@@H](Cc4ccccc4)C2[C@H](C)[C@@]2(C)O[C@H]2C3/C=C/CC/C=C/CNC1=O (stereo not given in full)	0.757 (inactive)	-0.164	1.35 (inactive)	-0.601 (inactive)	-0.0722 (inactive)	-1.61 (inactive)	0.189	0.681 (inactive)	0.98 (inactive)	-0.24	-0.638	1.58	0.0538	-1.31	-2.32	2	0.17 (inactive)	-0.478	-0.638	-0.785 (inactive)
